# Screening data deposited in PubChem BioAssay by several laboratories.
# Most compounds without a hit are left out; they make up all but 1.7% or so of the library.
# p97 ATPase inh: inhibitors of human p97 ATPase, primary screen, biochemical | 220,000 tested, 0.42% active | inhibition, % at 8 µM | recombinant p97 ATPase, Kinase-Glo ATP luminescence, 3 h | Transitional endoplasmic reticulum ATPase (Homo sapiens), P55072; in the data active = inhibition above about 15%
# Rin1 Abl inh: inhibitors of Rin1-Abl protein binding, primary screen, biochemical, TR-FRET | Tyrosine-protein kinase ABL1 (Homo sapiens) + Ras and Rab interactor 1 (Homo sapiens), … | AID 588664, 2011 | 360,000 tested, 0.4% active | inhibition, % at 7.35 µM; in the data active = inhibition above about 5%, passing the limit was not always enough
# PREPL inh: PREPL enzyme inhibitors, primary screen, biochemical, fluorescence polarization | Prolyl endopeptidase-like (Homo sapiens), Q4J6C6 | inhibition, % at 5.96 µM | 320,000 tested, 0.68% active | AID 2751, 2010 | recombinant PREPL, fluorescence polarization activity-based probe; in the data active = inhibition above about 43%
# LYPLA1 inh: LYPLA1 inhibitors, primary screen, counter-screen for PME1 inhibitor project, biochemical, fluorescence polarization, FP-Rh probe ABPP; recombinant LYPLA1; inhibition, % at 5.9 µM; AID 2174, 2009; Acyl-protein thioesterase 1 (Homo sapiens), O75608; 320,000 tested, 0.16% active;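 active = inhibition above the mean of all tested compounds plus 3 SD, set per campaign, cut at about 14% in these data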;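 also: inhibitors block serine hydrolase probe labeling of LYPLA1 so polarization falls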
# Target sequence (O75608 whole entry, looked up): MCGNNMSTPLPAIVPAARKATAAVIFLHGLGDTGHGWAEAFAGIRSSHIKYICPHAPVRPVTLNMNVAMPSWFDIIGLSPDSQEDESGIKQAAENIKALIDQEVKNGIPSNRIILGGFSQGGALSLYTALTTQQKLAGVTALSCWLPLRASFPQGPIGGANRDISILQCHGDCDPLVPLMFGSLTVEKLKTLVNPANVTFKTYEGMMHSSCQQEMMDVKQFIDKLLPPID
# Hck-Nef inh: inhibitors of Nef-activated human Hck kinase, primary screen, biochemical, Z-Lyte FRET, 384-well, Hck-YEEI; Recombinant Hck-YEEI plus Nef, Z-Lyte FRET kinase assay; inhibition, % at 20 µM; 220,000 tested, 0.68% active; AID 463187, 2010;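 active = Hck-Nef kinase inhibition above about 50%, limit read from the data; inactive = inhibition below that limit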
# LYPLA2 inh: LYPLA2 inhibitors, primary screen, counter-screen for PME1 inhibitor project, biochemical, fluorescence polarization, FP-Rh probe ABPP; Acyl-protein thioesterase 2 (Homo sapiens), O95372; recombinant LYPLA2; inhibition, % at 5.9 µM; 320,000 tested, 0.38% active; AID 2177, 2009;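 active = inhibition above the screen-wide mean plus 3 SD, limit set per campaign, cut at about 26% in these data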
# Target sequence (O95372 whole entry, looked up): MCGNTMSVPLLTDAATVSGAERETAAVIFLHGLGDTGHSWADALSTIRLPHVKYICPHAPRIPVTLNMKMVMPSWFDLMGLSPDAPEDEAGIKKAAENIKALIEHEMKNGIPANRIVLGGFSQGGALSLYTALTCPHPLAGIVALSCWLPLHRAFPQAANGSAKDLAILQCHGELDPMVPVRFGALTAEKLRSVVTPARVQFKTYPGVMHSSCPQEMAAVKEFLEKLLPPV
# LYPLA1 conf: LYPLA1 inhibitors, retest, confirmation, counter-screen for PME1 inhibitor project, biochemical, fluorescence polarization, FP-Rh probe ABPP. shares compounds with LYPLA1 inh. recombinant LYPLA1. inhibition, % at 5.9 µM. 480 tested, 69% active. AID 2233, 2010;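 active = mean inhibition across replicates above the hit cutoff set in the primary screen, cut at about 15% in these data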;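 also: loss of FP-Rh probe labeling of LYPLA1 seen as lower polarization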
# LYPLA2 confirm: LYPLA2 inhibitors, retest, confirmation, counter-screen for PME1 inhibitor project, biochemical, fluorescence polarization, FP-Rh probe ABPP | recombinant LYPLA2 | shares compounds with LYPLA2 inh | 1,100 tested, 72% active | inhibition, % at 5.9 µM;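 active = mean inhibition across replicates above the hit cutoff set in the primary screen, cut at about 26% in these data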;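 also: blocked labeling of the enzyme by serine hydrolase FP-Rh probe lowers polarization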
# PREPL inh cf: human PREPL enzyme inhibitors, confirmation, biochemical, fluorescence polarization. AID 2803, 2010. inhibition, % at 5.96 µM. recombinant PREPL, fluorescence polarization activity probe. shares compounds with PREPL inh. 2,000 tested, 67% active; in the data active = inhibition above about 43%
# Hck Nef conf: retest of Hck:Nef kinase inhibitor hits, confirmation, biochemical, Z-Lyte FRET, 384-well, p-Tyr peptide counterscreen; 1,300 tested, 28% active; shares compounds with Hck-Nef inh; calls only at 10 µM; Recombinant Hck-YEEI:Nef, Z-Lyte FRET kinase assay;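 active = average inhibition of at least 50%, with Z-scores no higher than 3 in both the phospho-tyrosine peptide and fluorescence counterscreens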
# Rin1-Abl confirm: Rin1-Abl binding inhibitor retest, confirmation, biochemical, TR-FRET. shares compounds with Rin1 Abl inh. purified proteins. inhibition, % at 7.35 µM. 1,300 tested, 49% active. AID 602124, 2011
# GFP quench: GFP fluorescence inhibitors and quenchers, artefact control for Rin1-Abl interaction inhibitor project, biochemical. AID 602125, 2011. 1,300 tested, 8.5% active. shares compounds with Rin1 Abl inh. inhibition, % at 6.75 µM. inhibitors/quenchers counterscreen;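 also: ABL1-eGFP fusion protein alone without its partner RIN1-SBP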
# Numbers stand for hits; . = inactive; / = not tested or not shown; + = active, no number. Rule as the data show it, unless noted: active = inhibition above about 6.5%; inactive = the rest.
SMILES,p97 ATPase inh,Rin1 Abl inh,PREPL inh,LYPLA1 inh,Hck-Nef inh,LYPLA2 inh,LYPLA1 conf,LYPLA2 confirm,others
O=c1/c(=C\c2cc([N+](=O)[O-])cc([N+](=O)[O-])c2O)sc2nc3ccccc3n12,.,.,.,16,71,.,.,/,Hck Nef conf=+
Cc1ccc(NC(=O)c2ccc(-n3cccn3)c([N+](=O)[O-])c2)cc1,.,.,.,.,.,.,/,/,
CC(C)(C)C(=O)N1CCN(c2ccnc3cc(Cl)ccc23)CC1,/,.,.,.,/,.,/,/,
Cc1ccc(O)c(NC(=S)NC(=O)/C=C/c2ccccc2)c1,/,.,.,.,/,.,/,/,
Nc1c(C(=O)O)ccc2c1C(=O)c1ccccc1C2=O,.,.,.,.,.,.,/,/,
O=[N+]([O-])c1ccc(Sc2cccc3cccnc23)c([N+](=O)[O-])c1,.,.,.,.,.,.,/,/,
C[C@@H](N)C(=O)NC[C@H]1CC[C@H](C(=O)N[C@@H](Cc2ccccc2)C(=O)O)CC1,/,.,/,/,/,/,/,/,
COc1ccc(CCn2c(C)cc(C(=O)COC(=O)c3cnccn3)c2C)cc1,/,.,.,.,/,42.8,/,40.6,
Cc1c(C)c2c(OCC(=O)NCc3ccccn3)cc3c(c2oc1=O)CCC(C)(C)O3,/,.,.,.,/,.,/,/,
CC(C)(C)N(NS(=O)(=O)c1ccc(F)cc1)c1ccccc1,/,.,.,.,/,.,/,/,
Cc1cc2nc3ccc(N(C)C)cc3nc2cc1N,/,15,.,32,/,33,19,.,Rin1-Abl confirm=.;GFP quench=34
CC(OC(=O)Cc1ccccc1F)C(=O)Nc1ccc(Cl)cn1 (stereo not given),/,.,/,/,/,/,/,/,
COc1cc2ccccc2ccc1=NO,/,.,/,/,/,/,/,/,
O=[N+]([O-])c1ccc(Sc2cccc3cccnc23)cc1,.,.,.,.,.,27.6,/,.,
Cc1ncc([N+](=O)[O-])n1CC(=O)Nc1ccc(F)cc1,/,.,.,.,/,33,/,38,
Nc1cc(C(=O)O)c(N)c2c1C(=O)c1ccccc1C2=O,.,.,84,36,62,53,31,45,PREPL inh cf=72;Hck Nef conf=.
CC(C)NS(=O)(=O)c1cc(C(=O)O)ccc1Cl,.,.,.,.,.,.,/,/,
COc1cc(N=Nc2cccc(S(N)(=O)=O)c2)c2ccccc2c1N,.,.,61,14,.,.,.,/,PREPL inh cf=59
NC(=O)CC(NC(=O)c1ccc(Br)cc1)c1ccc(N2CCN(c3ccccc3)CC2)c([N+](=O)[O-])c1 (stereo not given),/,.,.,.,/,26,/,28,
Cn1c(=O)cc2c3c(c(N4CCCCC4)ccc31)C(=O)c1ccccc1-2,.,.,55,28,.,38,20,28,PREPL inh cf=57
Nc1ccc2c(c1)C(=O)C(=O)c1ccccc1-2,31,10,61,87,.,95,81,92,PREPL inh cf=53;Rin1-Abl confirm=.;GFP quench=.
O=c1c(O[C@@H]2O[C@H](CO)C(O)C2O)c(-c2ccc(O)c(O)c2)oc2cc(O)cc(O)c12 (stereo not given in full),/,.,.,/,/,/,/,/,
C/C(=N\NC(=O)c1nnn(-c2nonc2N)c1-c1cccs1)c1ccncc1,/,.,.,25,/,.,.,/,
Cc1ccc(S(=O)(=O)N2CCN(C)CC2)c2nsnc12,/,.,.,.,/,.,/,/,
Cc1ccc(NC(=O)COc2ccc(/C=C3/SC(=Nc4ccccc4)N(Cc4cccnc4)C3=O)cc2)cc1,.,.,.,68,90,.,.,/,Hck Nef conf=+
SMILES,p97 ATPase inh,Rin1 Abl inh,PREPL inh,LYPLA1 inh,Hck-Nef inh,LYPLA2 inh,LYPLA1 conf,LYPLA2 confirm,others
Cc1ccc(-c2ccccc2NC(=O)CS(=O)CC(=O)Nc2ccc(C)c(Cl)c2)o1 (stereo not given),/,.,60,46,/,59,.,.,PREPL inh cf=.
COc1cc2[nH]c(=O)n(CCC(=O)N3CCN(Cc4ccccc4)CC3)c(=O)c2cc1OC,.,.,.,.,.,.,/,/,
CC(=O)Oc1ccc2c(c1)Oc1cc(OC(C)=O)ccc1C21OC(=O)c2ccccc21,.,.,95,106,.,119,98,121,PREPL inh cf=112
COc1cccc(NC(=O)CN(C)CC(=O)c2c(C)[nH]c3ccccc23)c1,/,.,.,.,/,.,/,/,
CCC1CCc2sc(C(=O)N3CCCN(C)CC3)cc2C1 (stereo not given),/,.,.,.,/,.,/,/,
CCOc1ccc2nc3cc(NCc4ccc(OC)cc4)ccc3c(N)c2c1,/,.,102,19,/,37,.,.,PREPL inh cf=79
Cc1cc(CCCCCCCCc2cc(C)cc(=O)o2)oc(=O)c1,.,.,.,.,.,37.4,/,44.8,
COc1ccc(OC)c(-c2c3cc(O)c(=O)cc-3oc3cc(O)c(O)cc23)c1,22,55,78,85,54,77,.,.,PREPL inh cf=77;Hck Nef conf=.
CC(C)CCn1c(=O)c2sccc2n2c(CCCC(=O)N3CCC(N4CCCCC4)CC3)nnc12,/,.,.,.,/,27.9,/,.,
COc1cccc(C(O)c2ncc(-c3cccc(F)c3)[nH]2)c1 (stereo not given),/,.,/,/,/,/,/,/,
CCOc1ccc(CCNC(=O)COC(=O)Cn2nc(C)c([N+](=O)[O-])c2C)cc1OCC,/,.,.,.,/,.,/,/,
